CF NFkB inh: inhibitors of PAF-induced NF-kB signaling, primary screen, cell-based, GFP fluorescence, uHTS; KKLEB NF-kB-GFP reporter, GFP fluorescence overnight; inhibition, % at 5 µM; 360,000 tested, 0.86% active;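 active = at least 50% inhibition at 5 µM, scaled per plate between neutral and stimulator controls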;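 note: PAF is a Pseudomonas aeruginosa culture filtrate used as stimulus; plate controls were PAF-stimulated DMSO wells for no effect and unstimulated DMSO wells for full effect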
PPC-1+TRAIL kill: compounds killing PPC-1 cancer cells with TRAIL present, primary screen, TRAIL potentiator project, ATPLite luminescence, uHTS. PPC-1 cells + TRAIL, ATPLite viability luminescence. cell killing (% activity), % at 4 µM or 5 µM. 220,000 tested, 0.41% active. AID 1443, 2008;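 active = cell killing above 50% in the first pass at 4 µM, then a duplicate retest at 5 µM averaging 50% or more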;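 note: plate controls were cells with TRAIL plus DMSO for no effect and medium-only wells lacking cells for full effect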
C8 TRAIL sens: viability loss with TRAIL in NB7+C8 cells, primary screen, TRAIL sensitizer project, cell-based, ATPlite luminescence; AID 624354, 2012; inhibition (viability loss, TRAIL sensitization), % at 10 µM; 360,000 tested, 1% active;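 active = compounds causing at least 50% loss of cell viability in the single-dose screen, relative to plate controls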
HIF-2a block: HIF-2a reporter inhibitors, primary screen, luminescence, 786-0 RCC cells. inhibition, % at 18.8 µM. 786-0 RCC cells HIF-2a reporter, luciferase luminescence, overnight. 360,000 tested, 0.72% active. AID 624352, 2012;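 active = inhibition of the luminescence signal of 40% or more relative to plate controls, in a single-dose primary screen at 18.75 µM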
KKLEB cytotox: cytotoxicity in KKLEB CF airway cells, primary screen, cytotoxicity control for CF NF-kB inhibitor project, cell-based, uHTS, fluorescence assay plates; 360,000 tested, 0.36% active; KKLEB CF airway cells viability, ATPlite luminescence, overnight; stronger effect = lower value; cells stimulated with P. aeruginosa culture filtrate; activity change (cytotoxicity), % at 5 µM;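 active = corrected activity change at or below -50% at 5 µM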
hiPSC survival: enhancers of single-cell hiPSC survival, primary screen, ATPlite luminescence; 100% = ROCK inhibitor wells, 0% = DMSO; survival enhancement, % at 20 µM; 360,000 tested, 0.044% active; AID 602274, 2012; in the data active = survival enhancement above about 18%;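 note: cells exposed to compounds for 16 hours before the ATP read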
* hit, by the source's call; / = no result given. Hits are enriched below; roughly 2.2% of the tested compounds scored in any of these assays.

SMILES | CF NFkB inh | PPC-1+TRAIL kill | C8 TRAIL sens | HIF-2a block | KKLEB cytotox | hiPSC survival
COCCCNC(=O)Cn1ccc(NC(=O)OCc2ccccc2)nc1=O | -10 | / | -7 | 8 | -5 | 2
CCOC(=O)N1CCN(S(=O)(=O)c2ccc(C(=O)Nc3nnc(C4CC4)o3)cc2)CC1 | -9 | -5 | -7 | 16 | -5 | -1
Nc1c(N(CCC2=CCCCC2)C(=O)COc2ccc(F)cc2Cl)c(=O)[nH]c(=O)n1Cc1ccccc1 | 38 | / | 88* | -3 | -36 | 0
Cc1ccc(C=Nc2ccc(N(C)C)cc2)o1 | -7 | -2 | 2 | -137 | 9 | -1
Cc1cc(C)c(S(=O)(=O)ON2C(=O)c3ccccc3C2=O)cc1C | -2 | 16 | 9 | 39 | 2 | 0
NC(=O)c1ccccc1N/C=C/C(=O)c1cccs1 | 18 | 30 | 58* | -151 | -11 | -4
Nc1ncnc2c(C3OC(CO)C(O)C3O)scc12 (centres undefined) | 37 | / | 57* | 50* | -15 | -4
O=C(c1cnc(Cl)c(Cl)c1)N1CCN(S(=O)(=O)c2ccc3ccccc3c2)CC1 | 15 | / | 48* | 17 | 4 | -1
C=CCn1c(SCC(=O)c2[nH]c(C)c(C(=O)OCC)c2C)nc2scc(-c3ccc(OC)c(OC)c3)c2c1=O | 56* | 10 | 21 | 9 | -42 | 1
FC(F)(F)c1ccccc1-n1c(-c2ccco2)n[nH]c1=S | 2 | / | -7 | -6 | 5 | 0
COC(=O)c1cccc(NC(=O)CSc2nnc(C)o2)c1 | 3 | / | -2 | -4 | 4 | 0
COc1ccc2nc(N=Nc3ccc(O)c4ccccc34)sc2c1 | 16 | 41 | 55* | 4 | -19 | -2
CCN1CCN(Cc2ccc(NC(=O)c3cc(NC(=O)c4cncc(-c5cccs5)c4)cc(OC)c3)cc2C(F)(F)F)CC1 | 35 | / | 85* | -21 | -16 | -4
C[C@H]1[C@H](NC(=O)C(=NOC(C)(C)C(=O)O)c2csc(N)n2)C(=O)N1S(=O)(=O)O | -6 | / | 14 | 3 | 28 | 0
NC(COCc1ccccc1)c1csc(NC(=O)Nc2cccc(C(F)(F)F)c2)n1 (centres undefined) | 86* | / | 20 | 12 | -83* | -4
CCn1nnnc1SCC(=O)NC1Cc2ccccc2C1 | -6 | 21 | 2 | 5 | 9 | 0
O=C1/C(=C/c2ccccc2)CCCc2ccccc21 | -7 | -9 | 2 | -64 | -1 | -3
Cc1ccc(-c2cc(C(=O)N3CCOCC3)no2)cc1 | -36 | / | 69* | 31 | 3 | 0
CCCCNC1=CC(=O)C(=O)c2ccccc21 | 4 | / | 32 | 8 | 0 | -1
CCOc1ccc(N/C=C/C(=O)c2ccccc2)c([N+](=O)[O-])c1 | -40 | 73* | 91* | 38 | -58* | -3
Oc1cc2c(cc1O)C(c1ccccc1)CNCC2 (centres undefined) | 19 | / | 4 | 10 | -58* | 0
O=C1/C(=C/N(C(=O)c2ccco2)c2ccc(Br)cc2)Sc2ccccc21 | -14 | 15 | 57* | -47 | -10 | -2
CCN1CCN(c2ccc(S(=O)(=O)N3CCCCC3)cc2NC(=O)c2ccc([N+](=O)[O-])o2)CC1 | 17 | / | 55* | 8 | 13 | 0
Cc1ccc(N=c2oc3cc(O)ccc3cc2C(N)=O)cc1 | 83* | 40 | 35 | -140 | -23 | -4
O=C(CSc1ccccc1)N1CCN(c2ccc(F)cc2)CC1 | -3 | / | -1 | -44 | -4 | 2
SMILES | CF NFkB inh | PPC-1+TRAIL kill | C8 TRAIL sens | HIF-2a block | KKLEB cytotox | hiPSC survival
Cn1cc(Cl)c(C(=O)OCC(=O)c2ccccc2)n1 | -10 | / | 3 | -5 | 15 | -1
COc1ccc(N2C(N)=NC(N)=NC2(C)C)cc1 | 6 | 9 | 82* | 16 | -5 | 0
COc1ccccc1N1CCN(C(=O)c2ccc(Cn3c(=O)[nH]c4ccsc4c3=O)cc2)CC1 | -6 | -1 | -16 | 21 | -13 | 0
Cc1cccc(C(=O)Nc2ccc(C(=O)Nc3ccc(O)cc3)cc2)c1 | -23 | / | 68* | -1 | 14 | 0
CN(C)c1nc(N)nc2c1ncn2C1OC(CO)CC1O (centres undefined) | -30 | / | 2 | 2 | -4 | 0
O=C(c1ccc(F)cc1)C(CN1CCOCC1)c1ccccc1 (centres undefined) | 90* | 18 | 20 | 30 | -68* | -1
Cc1cc(C)nc(Nc2nc(C(N)c3ccccc3)cs2)n1 (centres undefined) | -7 | / | 28 | 1 | -9 | -3
O=C1/C(=C/c2ccccn2)COc2ccccc21 | -37 | 5 | 1 | -14 | 16 | 1
NC(=S)N/N=C\c1c2ccccc2cc2ccccc12 | -96 | 61* | -4 | -13 | 2 | -2
COc1ccc(NS(=O)(=O)c2ccc(O)c(C(=O)OCC(=O)NC(C)C3CC4CCC3C4)c2)cc1 (centres undefined) | -22 | 19 | -9 | 23 | 20 | 0
COc1cc(OC)cc(C(=O)Nc2nc3ccccc3[nH]2)c1 | -3 | 22 | 53* | -196 | -13 | 4
Nc1ncnc(Sc2ncccn2)c1[N+](=O)[O-] | 55* | -4 | -7 | 30 | -6 | -1
CC(=O)N1CCc2c(sc(NC(=O)c3ccc([N+](=O)[O-])o3)c2C#N)C1 | 98* | 40 | 20 | -11 | -64* | -2
CC1CC2C3CCC4=CC(=O)CCC4(C)C3CCC2(C)C1(O)C(=O)CO (centres undefined) | 53* | / | -16 | 5 | 3 | 0
CCOC(=O)Cc1csc(NC(=O)/C=C\c2ccccc2)n1 | 6 | 20 | 24 | -2 | -29 | -3
Cc1ccc(Nc2nnc(SCC(=O)Nc3ncc(S(=O)(=O)c4ccc([N+](=O)[O-])cc4)s3)s2)cc1 | 21 | 25 | 33 | -5 | -36 | 1
COc1ccc(C=C2OC(=O)C(C(C)=O)=C2O)cc1 | -14 | / | 84* | -77 | 0 | -5
COC(=O)c1c(C(=O)OC)c(-c2cccc(F)c2)n2c1CS(=O)(=O)C2 | 9 | / | 5 | -6 | -3 | 0
C(=Cc1nc2ccccc2o1)c1ccc2c(c1)OCO2 | -39 | / | 80* | -3 | -42 | -4
CN(C)C(CNC(=O)c1ccco1)c1cccs1 (centres undefined) | 0 | / | 0 | -25 | 4 | 0
CC[C@]1(c2ccccc2C)ON(c2ccccc2C(F)(F)F)C1=O | 23 | / | 2 | 12 | 14 | 6

Screening data deposited in PubChem by Sanford-Burnham Center for Chemical Genomics.
